Compound activity deposited in PubChem BioAssay by Center for Chemical Genomics, University of Michigan.
This excerpt belongs to a sample that is enriched for hits.
Dicer inh: blocks human Dicer maturation of pre-miR-21; AID 1347074; z-score at 25 µM; cat-ELCCA pre-miR-21 Dicer processing, chemiluminescence; stronger effect = higher value; Q9UPY3; 47,000 tested, 6% active; in the data active = z-score above about 3, passing the limit was not always enough;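 also: higher signal means more uncleaved substrate so more Dicer inhibition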
Target sequence (Q9UPY3 whole entry, looked up): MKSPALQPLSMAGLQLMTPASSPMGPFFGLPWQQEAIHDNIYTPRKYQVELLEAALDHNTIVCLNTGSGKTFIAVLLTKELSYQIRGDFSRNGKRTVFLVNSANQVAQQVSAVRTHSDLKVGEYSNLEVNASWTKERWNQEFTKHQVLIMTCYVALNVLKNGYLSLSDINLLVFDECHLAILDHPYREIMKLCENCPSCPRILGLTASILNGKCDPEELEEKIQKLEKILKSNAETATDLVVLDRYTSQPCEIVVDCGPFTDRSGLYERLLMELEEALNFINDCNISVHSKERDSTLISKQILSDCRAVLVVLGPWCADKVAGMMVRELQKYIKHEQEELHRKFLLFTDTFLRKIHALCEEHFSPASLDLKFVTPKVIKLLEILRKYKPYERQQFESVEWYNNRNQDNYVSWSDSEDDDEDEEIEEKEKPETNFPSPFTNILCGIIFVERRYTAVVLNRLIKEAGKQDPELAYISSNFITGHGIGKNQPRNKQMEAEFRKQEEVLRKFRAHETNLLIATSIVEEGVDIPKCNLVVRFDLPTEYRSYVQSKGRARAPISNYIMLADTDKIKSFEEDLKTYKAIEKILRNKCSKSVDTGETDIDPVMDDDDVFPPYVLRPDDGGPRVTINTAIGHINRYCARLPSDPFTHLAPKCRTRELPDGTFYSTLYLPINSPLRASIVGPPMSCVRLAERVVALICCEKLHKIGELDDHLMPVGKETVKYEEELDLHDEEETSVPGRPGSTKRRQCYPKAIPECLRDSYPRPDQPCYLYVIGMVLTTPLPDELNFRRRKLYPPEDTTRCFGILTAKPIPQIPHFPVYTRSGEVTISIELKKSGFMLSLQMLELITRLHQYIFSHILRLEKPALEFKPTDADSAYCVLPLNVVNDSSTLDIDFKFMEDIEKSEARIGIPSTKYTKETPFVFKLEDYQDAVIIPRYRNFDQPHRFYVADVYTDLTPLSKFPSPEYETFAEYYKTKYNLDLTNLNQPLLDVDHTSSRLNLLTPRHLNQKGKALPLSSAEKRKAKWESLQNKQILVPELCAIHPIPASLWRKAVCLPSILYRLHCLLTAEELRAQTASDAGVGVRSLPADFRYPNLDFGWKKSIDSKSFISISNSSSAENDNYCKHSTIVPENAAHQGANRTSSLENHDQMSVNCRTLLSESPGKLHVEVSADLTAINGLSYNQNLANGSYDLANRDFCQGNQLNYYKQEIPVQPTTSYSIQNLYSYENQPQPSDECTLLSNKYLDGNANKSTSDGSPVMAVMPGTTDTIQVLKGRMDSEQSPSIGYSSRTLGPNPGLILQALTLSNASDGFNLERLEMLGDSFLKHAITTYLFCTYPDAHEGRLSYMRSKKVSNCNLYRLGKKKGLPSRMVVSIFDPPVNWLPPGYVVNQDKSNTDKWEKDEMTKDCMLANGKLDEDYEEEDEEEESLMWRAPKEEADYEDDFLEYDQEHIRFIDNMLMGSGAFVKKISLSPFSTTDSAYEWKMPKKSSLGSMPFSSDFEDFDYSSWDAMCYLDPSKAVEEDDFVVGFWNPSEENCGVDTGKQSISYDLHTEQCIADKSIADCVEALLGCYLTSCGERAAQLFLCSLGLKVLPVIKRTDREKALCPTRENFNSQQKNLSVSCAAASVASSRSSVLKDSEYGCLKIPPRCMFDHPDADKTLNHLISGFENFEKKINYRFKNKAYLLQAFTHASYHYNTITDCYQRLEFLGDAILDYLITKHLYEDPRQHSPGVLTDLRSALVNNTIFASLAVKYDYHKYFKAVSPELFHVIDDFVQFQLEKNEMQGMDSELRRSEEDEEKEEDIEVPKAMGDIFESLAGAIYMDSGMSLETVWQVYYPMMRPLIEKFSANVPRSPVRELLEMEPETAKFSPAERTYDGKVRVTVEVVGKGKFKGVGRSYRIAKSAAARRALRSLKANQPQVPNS
Hits are given with their value; i = inactive.

SMILES	Dicer inh
O=C1CCC2C(=O)N(CC(=O)N3CCCC3)C(=O)C2C1 (stereo not given)	i
CCOC(=O)NC(=S)NC(=O)C(C)(C)C	i
OCCCNNC(=S)Nc1ccc(Cl)cc1Cl	i
Cc1nc(Nc2ncc3c(n2)CC(c2ccccc2)CC3=O)nc2ccccc12 (stereo not given)	i
CC(C)(C)c1ccc(Oc2ccc(NC(=O)Nc3csc4ccccc34)cn2)cc1	i
CC(=O)Nc1sc2c(c1C(=O)O)CC(C)(C)OC2	i
CC1(C)NC(=O)N(CC(O)CN(c2ccccc2)S(=O)(=O)c2ccccc2)C1=O (stereo not given)	i
S=C(NCc1csc2ccccc12)c1ccccc1	i
O=C(O)CCCN1C(=O)c2cccc3cccc(c23)C1=O	i
C=CCOC(=O)C1=C(C)NC2=C(C(=O)CC(C)(C)C2)C1c1ccc(OCCC)c(OC)c1 (stereo not given)	i
CCOC(=O)c1cc(C)nc(Sc2ccccc2NC(=O)c2cccc(C(F)(F)F)c2)c1C#N	i
S=C(Nc1ccc(Cl)cc1Cl)N1CCCC1c1cccs1 (stereo not given)	i
O=C1c2ccccc2S(=O)(=O)N1CCCCN1CCN(c2ncccn2)CC1	i
Cc1ccc(O)c(C2=NN3C(C2)c2ccccc2OC3c2cccnc2)c1 (stereo not given)	i
CCOC(=O)c1sc(SC(C)C)c(C#N)c1-c1ccc(Cl)cc1	5
O=C(Nc1ncc2c(n1)CC(c1ccccc1)CC2=O)c1ccco1 (stereo not given)	4.16
Cc1ccc(N2C(=O)CC(=O)N(c3ccc(C)c(C)c3)C2=S)cc1C	i
CCOC(=O)C1=C(C)NC2=C(C(=O)CC(c3ccc(OC)cc3)C2)C1c1ccc(OC)cc1 (stereo not given)	i
Clc1ccc(C2=NN3C(C2)c2ccccc2OC3c2ccncc2)cc1 (stereo not given)	6
COC(=O)c1sccc1Br	i
O=C(Nc1cc2cc([N+](=O)[O-])ccc2oc1=O)c1ccc(Cl)c(Cl)c1	i
O=C(NCCNc1ccc(C(F)(F)F)cn1)Nc1ccccc1Cl	i
N#Cc1n[nH]nc1-c1ccc(OC(=O)c2ccc(Cl)cc2)cc1	i
COc1ccc2cc(/C(C)=N/OC(=O)C(C)(C)C)ccc2c1	i
O=C1CSC(=Nc2cccc(Cl)c2Cl)N1Cc1ccco1	i
SMILES	Dicer inh
CCCN1C(=O)C2(/C(=C(/O)c3ccc(OCC)cc3)C(=O)C(=O)N2CCN(C)C)c2ccccc21 (stereo not given)	i
O=C(CCSc1nnnn1-c1ccccc1)Nc1ccc2c(c1)OCCO2	i
O=C1c2cccc3c(N4CCOCC4)ccc(c23)C(=O)N1c1cc(Cl)ccc1O	8.35
O=[N+]([O-])C1=Cc2cc(Cl)ccc2OC1c1ccccc1Cl (stereo not given)	3.97
O=C(O)CCSc1n[nH]c(=O)[nH]c1=O	4.84
O=S(=O)(Nc1cc(-c2cccs2)nn1-c1ccc(F)cc1)c1ccc(-c2cc(C(F)(F)F)on2)s1	i
Cc1ccc(C(=O)c2ccccc2C(=O)O)cc1	i
CC1c2ccsc2CCN1S(=O)(=O)c1cc(C(F)(F)F)cc(C(F)(F)F)c1 (stereo not given)	i
Cc1cc(C)cc(OCc2nc(Cc3ccc(Cl)cc3)no2)c1	i
CC1=C(C(=O)Nc2ccc(C)cn2)C(c2cccnc2)C2=C(CCCC2=O)N1 (stereo not given)	i
COC(=O)C1=NNC2C(=O)N(c3ccc(F)cc3)C(=O)C12 (stereo not given)	i
Clc1ccc(CSc2nsc(SCc3ccc(Cl)cc3)n2)cc1	i
Cc1nn(Cc2n[nH]c(=S)n2C)c(C)c1[N+](=O)[O-]	i
Cc1cccc(Nc2nnc(-c3ccc(C)c(S(N)(=O)=O)c3)c3ccccc23)c1	i
Cc1cccc(C)c1NC(=O)C(C)N (stereo not given)	i
C=C(C)CC1N(c2ccccc2C)C(=O)C2C(C(=O)O)C3C=CC21O3 (stereo not given)	i
Cc1nc(Nc2nc3ccccc3c(=O)[nH]2)nc2c(C)cccc12	3.96
CC1(C)NC(=O)N(CC(O)CN(Cc2ccccc2)Cc2ccccc2)C1=O (stereo not given)	3
CC1(C)CC(=O)C2=C(C1)Nc1ccccc1NC2c1ccccc1F (stereo not given)	i
Cc1cc(C)nc(NS(=O)(=O)c2ccc(Nc3nc(-c4cccnc4)cs3)cc2)n1	i
Cc1ccc(N2C(=O)c3oc4ccccc4c(=O)c3C2c2ccc(Br)cc2)nc1 (stereo not given)	i
C/C(=N\Nc1c(Cl)cc(Cl)cc1Cl)c1oc(C)nc1C	3.2
Cc1ccc(S(=O)(=O)NC2=NCN(CCc3ccccc3)CN2)cc1	i
CN(C)c1ccc(C2N[C@@H](C(=O)O)C(C)(C)S2)cc1 (stereo not given in full)	i
N[C@@H](Cc1c[nH]c2ccccc12)C(=O)O	i
SMILES	Dicer inh
O=C(Nc1cccc(-c2nc3ccccc3o2)c1)c1ccc([N+](=O)[O-])o1	3.5
O=C(CCc1ccccc1)Nc1nc2n(n1)C(c1ccc(F)cc1)C=C(c1ccccc1)N2 (stereo not given)	i
COc1ccc(OC)c(S(=O)(=O)Oc2ccc3ccccc3c2I)c1	i
CCCOc1ccc(C2c3c(oc4ccccc4c3=O)C(=O)N2c2nnc(C)s2)cc1OCC (stereo not given)	i
CN(C)c1ccc(C2Nc3ccc(C(=O)c4ccccc4)cc3NC3=C2C(=O)CCC3)cc1 (stereo not given)	5
Cc1ccc2c(c1)c(C)c(C)n2CC(O)CN1CCOCC1 (stereo not given)	4.6
C=CCN1C(=O)C2(/C(=C(/O)c3ccccc3)C(=O)C(=O)N2CCOC)c2ccccc21 (stereo not given)	i
C#C[C@]1(O)CCC2C3CCc4cc(Oc5ccc([N+](=O)[O-])cc5)ccc4C3CCC21C (stereo not given in full)	i
COCCOC(=O)C1=C(C)Nc2nc3ccccc3n2C1c1ccc(C(C)C)cc1 (stereo not given)	i
CC1(C)CC(N2CCCCC2)=CC(=S)S1	i
Cc1ccc(Sc2ccccc2C(=O)O)c(S(N)(=O)=O)c1	i
COC(=O)c1c(NC(=O)c2cc3ccccc3o2)sc2c1CCC2	i
CCCN1C(=O)C2(/C(=C(/O)c3ccccc3)C(=O)C(=O)N2CCCOC)c2ccccc21 (stereo not given)	5
O=C(Nc1nccs1)c1ccc2noc(-c3ccc(Cl)cc3)c2c1	i
CN(C)N1C(=O)c2cccc3cccc(c23)C1=O	i
Clc1ccc(-c2nc(N3CCOCC3)c3ccccc3n2)cc1	i
Cc1ccc(C2CC(C(F)(F)F)n3nc(C(=O)NC4CCCC4)c(Cl)c3N2)cc1 (stereo not given)	i
COC(=O)C1=C(C)N(c2ccc(F)cc2)CC1=O	3.2
Cc1cc(C)c2c(n1)sc1c(=O)oc(C)nc12	4.9
CC(C)c1ccc(N2C=Nc3ccc(C(C)C)cc3C2)cc1	i
CC(C)(C)C(=O)Nc1nnc(-c2ccc(Br)cc2)s1	i
COc1ccc(OCc2nc(-c3cccs3)no2)cc1	i
C=CCN1C(=O)C(O)(CC(=O)c2ccc(C(C)C)cc2)c2ccccc21 (stereo not given)	i
CN(C)/C=C1/SC(=O)N(c2ccc(OC(F)(F)F)cc2)C1=O	i
COc1ccc(C2CC(=O)c3cnc(N4CCN(Cc5ccc6c(c5)OCO6)CC4)nc3C2)cc1 (stereo not given)	i
SMILES	Dicer inh
Cc1cccc2[nH]c(-c3ccc(N)cc3)nc12	6.8
CCOc1ccc(C2CC(=O)C3=C(C2)Nc2ccccc2NC3c2ccc3c(c2)OCO3)cc1OC (stereo not given)	i
COc1cccc(C2C(C(=O)OC3CCCC3)=C(C)NC3=C2C(=O)CC(c2ccccc2)C3)c1OC (stereo not given)	i
Nc1ccc2nc(/C=C/c3ccccc3)[nH]c2c1	3.2
Cc1ccc2oc(-c3ccc(F)cc3)c(O)c(=O)c2c1	i
CCOC(=O)c1ccc(-n2nc(C)cc2C)cc1	i
COC(=O)c1sc(SC)c(S(=O)(=O)C(C)C)c1N/N=C(\C#N)S(=O)(=O)C(C)C	i
COc1ccc(-c2c(-c3ccc(OC)c(OC)c3)c(C)n(C)c2C)cc1OC	i
CCc1ccccc1N=C(N)N=C(N)N	5.5
